# Measured values taken from PubChem BioAssay AID2315 (National Center for Advancing Translational Sciences (NCATS), 2010).
# Among all 290,000 compounds or so, about 27,000 (9.3%) were called active. No stated cut-off is given here; in the data, active means inhibition mostly above about 28% (no sharp cut-off); inactive means mostly below about 43%. What follows is part of a selection rich in actives, with near analogues and random picks from the rest.
# Assay: A qHTS for Small Molecule Inhibitors of Shiga Toxin; further: 0% is about no effect
# Conditions: Vero cells, Shiga toxin protein synthesis inhibition reporter; at 38.7 µM, hits give high values
row,Structure (SMILES),inhibition
1,CCC(=O)Oc1cccc(C(=O)Nc2ccc(-c3nnc(-c4ccco4)o3)cc2)c1,90.4% (active)
2,Cc1occc1C(=O)Nc1cccc(Cn2cccn2)c1,39.7% (inactive)
3,O=C(COC(=O)c1ccc(Cl)nc1)NCc1cccs1,-3.54% (inactive)
4,CCCc1nc2scc(-c3ccc(C)cc3)c2c(=O)n1N,44.2% (inactive)
5,COc1ccccc1OCCn1c(SCC(N)=O)nc2ccccc21,-12.1% (inactive)
6,CCC(CC)NC(=O)CSc1nnc(-c2c[nH]c3ccccc23)o1,-14.4% (inactive)
7,COc1ccc(-c2ccnc(SCC(=O)N3CCOCC3)n2)cc1,19.9% (inactive)
8,Cc1cc2c(cc1S(=O)(=O)NCc1ccc(Cl)cc1)OCC(=O)N2,-2.9% (inactive)
9,O=c1[nH]n(-c2ccc([N+](=O)[O-])cc2)c(=O)c2ccccc12,-17% (inactive)
10,CCOc1ccc(OCC)c(-c2c(=O)n(OCc3ccc(Cl)cc3)c3ccccc3[n+]2[O-])c1,10.2% (inactive)
11,COc1ccccc1N1CCN(C(=O)c2cc(-c3ccc(Cl)c(Cl)c3)on2)CC1,0.847% (inactive)
12,O=C(c1cccs1)N(Cc1cc2ccccc2[nH]c1=O)CC1CCCO1 (configuration not stated),-16% (inactive)
13,C=Cc1ccc(C(=O)N2CCCC(CCC(=O)N3CCN(c4ccccn4)CC3)C2)cc1 (configuration not stated),4.52% (inactive)
14,Cc1ccc(NC(=O)c2ccc(Oc3ncccn3)cc2)cc1,54.9% (active)
15,Clc1ccc(Nc2nc(-c3cccs3)cs2)nc1,70.3% (active)
16,CCN(CC)S(=O)(=O)c1ccc(C)c(NC(=O)COc2ccc(Br)cc2Cl)c1,-7.98% (inactive)
17,Cc1cccc(NC(=S)NCCc2ccc(Cl)cc2)c1C,41.2% (inactive)
18,CCn1c(CNc2ccc(OC)cc2)nnc1SCC(=O)c1ccc(OC)cc1,-15.6% (active)
19,CC(NCCc1ccc(S(N)(=O)=O)cc1)C(=O)NCc1ccccc1 (configuration not stated),45.3% (inactive)
20,Cc1ccc(N(Cc2cc(=O)[nH]c3ccccc23)C(=O)CCl)cc1,-5.41% (inactive)
21,Nc1ccccc1C(=O)NC1CCCCNC1=O (configuration not stated),2.5% (inactive)

row,Structure (SMILES),inhibition
1,O=C(Cc1ccc(F)cc1)NC1CCCC1,-4.53% (inactive)
2,COCc1ccc(C(=O)NC2CC(C)(C)Cc3c2cnn3-c2ccc(C)cc2)o1 (configuration not stated),21.9% (inactive)
3,COc1ccc(S(=O)(=O)N2CCOC2CNC(=O)C(=O)NCc2ccc(F)cc2)cc1 (configuration not stated),-3.23% (inactive)
4,COc1cccc(CNC(=O)c2n[nH]c3ccccc23)c1,31.3% (active)
5,CSc1nnc(C2CCCN(CC(=O)Nc3ccccc3N3CCOCC3)C2)n1C(C)C (configuration not stated),-9.97% (inactive)
6,COC(=O)[C@@H]1CC(O)CN1C(=O)C12CC3CC(CC(C3)C1)C2 (some centres not stated),4.2% (inactive)
7,Cc1nc(NC(=O)c2ccc3c(c2)OCCO3)ccc1Br,90.6% (active)
8,CCN1C(=O)c2cccc3c(S(=O)(=O)Nc4ccccc4O)ccc1c23,34.3% (inactive)
9,Cc1cc(C)c(S(=O)(=O)c2cc(F)ccc2C)c(=O)[nH]1,-5.17% (inactive)
10,COc1ccc(CNC(=O)C(C)n2nc(C)c3c(C)n(-c4ccccc4)nc3c2=O)c(OC)c1 (configuration not stated),-6.6% (inactive)
11,CC(C)=C(NC(=O)c1ccccc1)C(=O)N/N=C(\C)c1ccccc1O,-2.93% (inactive)
12,O=C(Nc1ccc2c(c1)OCO2)c1sc2cc(Cl)ccc2c1Cl,-13.4% (inactive)
13,Cc1cc2c(s1)c1cnn(Cc3c(F)cccc3Cl)c(=O)c1n2C,12.5% (inactive)
14,NC(=O)N/N=C\c1cccs1,17.5% (inactive)
15,CC(C)C[C@H](NC(=O)N1CC(=O)Nc2ccccc21)C(=O)N[C@H](Cc1ccccc1)C(=O)O,-3.7% (inactive)
16,Cc1cccc(NC(=O)/C(=C\c2ccco2)NC(=O)c2ccccc2)c1,-2.02% (inactive)
17,CCC(=O)Nc1ccc(C(=O)NNC(=O)c2ccc(Cl)cc2)cc1,21.7% (inactive)
18,O=C(Nc1ccc(N2CCOCC2)cc1)c1ccc2c(c1)OCO2,76.4% (active)
19,Cc1ccccc1CN(c1ccc(C(=O)NCC2CCCO2)cc1)S(C)(=O)=O (configuration not stated),-12.3% (inactive)
20,CC(NC(=O)CNC(=O)Cc1cccc2ccccc12)c1ccc(S(N)(=O)=O)cc1 (configuration not stated),-8.32% (inactive)
21,CC(=O)c1cc(C#N)c(N2CCCCC2)nc1C,1.31% (inactive)

row,Structure (SMILES),inhibition
1,CC1=CC2=NC(=O)/C(=C/c3coc4ccccc4c3=O)C(=N)N2O1,11.7% (inactive)
2,O=C(NCC(=O)N1CCN(c2ncc(C(F)(F)F)cc2Cl)CC1)c1ccc(Br)o1,-3.85% (inactive)
3,COc1cccc(-c2cc3nc4c(c(N5CCC6(CC5)OCCO6)n3n2)CCCC4)c1,63.6% (active)
4,CCn1c(SCC(=O)NC2CC2)nnc1-c1ccncc1,6.57% (inactive)
5,Cc1ccc(-c2cc(C(=O)N3CCc4ccccc4C3)no2)cc1,46.6% (active)
6,CSc1ccccc1OCc1cc(C(=O)N2C[C@H]3CC[C@H]2C3)no1,108% (active)
7,O=C(c1cccc(C(=O)N2CCN(c3ccc(F)cc3)CC2)c1)N1CCN(c2ccc(F)cc2)CC1,-8.51% (inactive)
8,CCOCCCN(C)C1CCN(C(=O)c2oc3ccccc3c2NC(=O)COc2cccc(C)c2)CC1,-8.02% (inactive)
9,COc1cccc(CC(=O)Nc2nc(-c3ccc(OC)c(OC)c3)cs2)c1,17.3% (inactive)
10,COCCNC(=O)COc1ccc(C)c(C)c1,20.4% (inactive)
11,CC(C)c1ccc(/C=C2\NC(=O)NC2=O)cc1,38.8% (inactive)
12,CC(C)Nc1nnc(SCC(=O)/C=C2\N(C)c3ccccc3C2(C)C)s1,13.3% (inactive)
13,COc1ccc(/C=C/C(=O)Nc2ccc(C34CC5CC(CC(O)(C5)C3)C4)cc2)cc1OC,90.8% (active)
14,COC(=O)c1ccc(COc2ccc(/C=C/C(=O)c3ccc(OC)c(CSCC(=O)O)c3)cc2OC)cc1,10.1% (inactive)
15,Cc1nn(-c2ccc([N+](=O)[O-])cc2)c(N)c1-c1ccccc1,86.7% (active)
16,CCOC(=O)c1sc(=NC(=O)c2ccc(Br)cc2)n(C)c1C,-5.35% (inactive)
17,CS(=O)(=O)c1sc2nc(-c3ccccc3)cc(-c3ccccc3)c2c1N,-3.26% (inactive)
18,O=C(CC1SC(=Nc2ccccc2)N(Cc2ccccn2)C1=O)Nc1cccc(Cl)c1 (configuration not stated),44.2% (active)
19,Cc1cc(C)cc(NC(=O)NCc2ccccn2)c1,-1.91% (inactive)
20,O=C(Nc1ccc2c(c1)OCCO2)c1cnccn1,42.2% (inactive)
